We go through three compounds from PubChem BioAssay (EPA / NIEHS).

The structures appear in SMILES notation. The source made the active and inactive calls. Rule for the calls: active = hit-call score of the fitted dose curve at least 0.9, where 1 is the maximum; inactive = score below 0.9.

Test [1] can be described thus: ATG_CRE_CIS: Attagene CIS-FACTORIAL HepG2 Assay for human cAMP Responsive Element (CRE) binding protein 3 (AID 2282926). The following applies: HepG2 CRE cis-reporter, Attagene multiplexed mRNA; actives raise or lower the signal. Summed up: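 Capillary electrophoresis of 6-FAM-labelled, HpaI-digested PCR products quantified reporter transcripts. These came from HepG2 transiently transfected with cis-element reporters and exposed to test chemicals for 24 hours, with DMSO defining baseline activity.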

The target of test [2] is CCAAT/enhancer-binding protein beta (Homo sapiens) (UniProt P17676). The experiment in a line: ATG_C_EBP_CIS: Attagene CIS-FACTORIAL HepG2 Assay for human CCAAT/Enhancer Binding Protein (C/EBP) beta (AID 2282927). To be noted: HepG2 Attagene cis-factorial transcription factor reporter; actives raise or lower the signal. Summed up: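 Following a 24 h incubation with test chemical, transfected HepG2 cells yielded RNA whose reporter transcripts were quantified by RT-PCR and fluorescent capillary electrophoresis, with DMSO serving as baseline for bidirectional fitting.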
Chain of CCAAT/enhancer-binding protein beta (Homo sapiens) (P17676 whole entry, looked up): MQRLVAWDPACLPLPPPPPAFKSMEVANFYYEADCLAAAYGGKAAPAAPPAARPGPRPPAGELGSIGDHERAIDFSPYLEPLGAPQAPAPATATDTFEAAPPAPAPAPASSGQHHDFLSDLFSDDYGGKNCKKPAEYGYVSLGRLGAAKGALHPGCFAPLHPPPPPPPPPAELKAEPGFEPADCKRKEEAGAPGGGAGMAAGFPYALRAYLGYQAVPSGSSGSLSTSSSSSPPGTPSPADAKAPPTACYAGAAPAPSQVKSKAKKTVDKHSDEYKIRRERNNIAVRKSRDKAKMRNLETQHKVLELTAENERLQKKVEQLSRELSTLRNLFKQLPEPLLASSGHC

Test [3] can be described thus: ATG_CMV_CIS: Attagene CIS-FACTORIAL HepG2 Assay for human CMV (Internal Marker) (AID 2282928).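 Note: endpoint acts as a background internal control marker rather than a target.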 The following applies: HepG2 CMV promoter reporter, transcription factor profiling; actives raise or lower the signal. Summed up: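 Fluorescence intensity of RT-PCR-derived reporter fragments, resolved by capillary electrophoresis, gives the signal. HepG2 liver cells bearing transfected cis-element reporters were treated 24 h; activity in either direction was fit relative to DMSO-treated controls.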

Test [4] in a line: ATG_DR4_LXR_CIS: Attagene CIS-FACTORIAL HepG2 Assay for human Liver X Receptor (LXR), DR4 submotif (AID 2282929). To be noted: HepG2 Attagene DR4 cis-reporter, mRNA transcription; actives raise or lower the signal. Summed up:
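Cells were transfected with multiple reporter transcription units, exposed to chemicals for 24 hours, then lysed for RNA. Reporter mRNA induction was measured by RT-PCR with capillary electrophoresis detection and fitted in both directions relative to DMSO.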

A short description of test [5]: ATG_AP_1_CIS: Attagene CIS-FACTORIAL HepG2 Assay for human Activator Protein 1 (AP-1) (AID 2282931). To be noted: HepG2 Attagene cis-factorial AP-1 reporter mRNA; actives raise or lower the signal. In a few lines: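 Endogenous transcription-factor activity in human HepG2 liver cells is read through a cis-promoter reporter transcript, sampled 24 h after dosing. Detection uses RT-PCR with capillary electrophoresis; values come from bidirectional fitting relative to DMSO.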

The nature of test [6]: ATG_AP_2_CIS: Attagene CIS-FACTORIAL HepG2 Assay for human Activator Protein 2 (AP-2) (AID 2282932). The following applies: HepG2 AP-2 cis-reporter, Attagene transcription factor profiling; actives raise or lower the signal. In a few lines:
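Cells (HepG2) transfected with promoter-driven reporter constructs, treated 24 h. Total RNA reverse-transcribed, reporter cDNA PCR-amplified, FAM-labelled by primer extension, digested, resolved by capillary electrophoresis. Activity fitted both directions versus DMSO.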

Test [7] can be described thus: ATG_BRE_CIS: Attagene CIS-FACTORIAL HepG2 Assay for human Bone Morphogenetic Protein (BMP) Response Element (BRE) (AID 2282933). To be noted: HepG2 BMP response element reporter, Attagene transcription factor profiling; actives raise or lower the signal. In a few lines:
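HepG2 cells transiently transfected with CIS reporter units (endogenous TF activity, BMP response element), dosed 24 h. Reporter mRNA quantified by RT-PCR, fluorescent labelling and capillary electrophoresis; bidirectional fit vs DMSO baseline.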

Test [8] concerns the target Transcription factor E2F1 (Homo sapiens) (UniProt Q01094). The experiment in a line: ATG_E2F_CIS: Attagene CIS-FACTORIAL HepG2 Assay for human E2F Transcription Factor 1 (AID 2282935). To be noted: HepG2 Attagene cis-reporter, E2F reporter RNA transcripts; actives raise or lower the signal. Summed up:
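First, HepG2 cells were transfected with reporter transcription units. Next, they were dosed for 24 h. Then RNA was isolated, converted to cDNA, PCR-amplified, FAM-labeled, HpaI-digested and analyzed by capillary electrophoresis.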

Test [9] in a line: ATG_E_Box_CIS: Attagene CIS-FACTORIAL HepG2 Assay for human Enhancer Box (E-box) (AID 2282936). To be noted: HepG2 E-box cis-reporter transcription, actives raise or lower the signal. Summed up: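 Endogenous transcription factor activity was sensed in human HepG2 liver cells through transfected cis-promoter reporter units. After 24 h of dosing, total RNA was reverse-transcribed and reporter cDNA resolved by capillary electrophoresis.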

Test [10] can be described thus: ATG_M_61_CIS: Attagene CIS-FACTORIAL HepG2 Assay for M61 Transcription Factor (Internal Marker) (AID 2282937). The following applies: HepG2 Attagene CIS-FACTORIAL M61 internal marker reporter; actives raise or lower the signal. In a few lines:
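Cells were transfected with reporter units under cis-regulatory promoters, treated with chemicals for 24 h, then lysed for RNA. Reporter transcripts were quantified by RT-PCR and capillary electrophoresis, and activity was fitted bidirectionally against DMSO.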

Test [11] in a line: ATG_EGR_CIS: Attagene CIS-FACTORIAL HepG2 Assay for human Early Growth Response 1 (EGR1) (AID 2282938). To be noted: HepG2 Attagene CIS-FACTORIAL EGR reporter mRNA; actives raise or lower the signal. Summed up:
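Endogenous TF activity in HepG2 liver cells was gauged through cis-promoter reporter constructs transiently transfected. After 24 h dosing, reporter mRNA was quantified by RT-PCR and capillary electrophoresis, and curves fitted in both directions versus DMSO.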

Test [12] in a line: ATG_Ets_CIS: Attagene CIS-FACTORIAL HepG2 Assay for human Erythroblast Transformation Specific (ETS) (AID 2282941). To be noted: HepG2 ETS cis-reporter transcription, actives raise or lower the signal. Summed up: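 Multiplexed reporter transcript profiling: HepG2, 24 h treatment, total RNA to cDNA, PCR, 6-FAM labelling, HpaI cut, capillary electrophoresis. Gain- or loss-of-signal fitted against DMSO.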

A short description of test [13]: ATG_FoxO_CIS: Attagene CIS-FACTORIAL HepG2 Assay for human Forkhead box O (FoxO) (AID 2282943). The following applies: HepG2 Attagene cis-reporter, FoxO element, mRNA; actives raise or lower the signal. In a few lines:
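Values reflect reporter mRNA induction or loss in HepG2 cells 24 h post-dosing, fitted bidirectionally with DMSO as negative control and baseline. Detection used RT-PCR and fluorescence capillary electrophoresis.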

Test [14] can be described thus: ATG_GATA_CIS: Attagene CIS-FACTORIAL HepG2 Assay for human GATA Binding Protein (AID 2282944). To be noted: HepG2 GATA cis-element reporter, Attagene multiplex mRNA; actives raise or lower the signal. Summed up:
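HepG2 cells transiently transfected with multiplexed cis-element reporter units measure endogenous GATA activity; after 24 h compound exposure, reporter mRNA quantified by RT-PCR and capillary electrophoresis. Changes fitted in both directions vs DMSO.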

Test [15] in a line: ATG_GLI_CIS: Attagene CIS-FACTORIAL HepG2 Assay for human Zinc Finger Protein GLI1 (AID 2282945). To be noted: HepG2, Attagene cis-factorial reporter mRNA, GLI element; actives raise or lower the signal. In a few lines: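 HepG2 cells transiently transfected with cis-promoter multiplexed reporter units report endogenous transcription factor activity. After 24 h chemical exposure, reporter mRNA was quantified by RT-PCR, 6-FAM labelling, HpaI digestion and capillary electrophoresis, with bidirectional fitting against DMSO.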

Test [16] is described as follows: ATG_ISRE_CIS: Attagene CIS-FACTORIAL HepG2 Assay for human Interferon Regulatory Factor 1 (IRF1) binding to an Interferon-Stimulated Response Element (ISRE) (AID 2282948). The following applies: HepG2 ISRE cis-reporter (Attagene), mRNA transcription readout; actives raise or lower the signal. In a few lines: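 Signal reflects induction or loss of ISRE-linked reporter mRNA in transiently transfected HepG2 cells after a 24 h treatment, detected by fluorescent RT-PCR fragments on capillary electrophoresis and normalised to DMSO.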

Test [17] can be described thus: ATG_M_32_CIS: Attagene CIS-FACTORIAL HepG2 Assay for M32 Transcription Factor (Internal Marker) (AID 2282949).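 Note: background control marker of the multiplexed CIS panel rather than a real target.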 The following applies: HepG2 Attagene cis-factorial M32 reporter, mRNA; actives raise or lower the signal. In a few lines: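 HepG2 human liver cells transiently transfected with cis-promoter-driven multiple reporter transcription units, dosed 24 h. Reporter mRNA quantified by RT-PCR, FAM-labelled primer extension, HpaI digest and capillary electrophoresis; bidirectional fit versus DMSO baseline.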

Test [18] can be described thus: ATG_M_06_CIS: Attagene CIS-FACTORIAL HepG2 Assay for M06 Transcription Factor (Internal Marker) (AID 2282950). The following applies: HepG2 Attagene CIS-FACTORIAL M06 internal marker reporter; actives raise or lower the signal. Summed up:
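Internal background marker within multiplexed cis-reporter HepG2 system. Cells transiently transfected, dosed 24 h; reporter mRNA measured by RT-PCR, HpaI digestion and capillary electrophoresis. Bidirectional fit relative to DMSO.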

Test [19] deals with Paired box protein Pax-6 (Homo sapiens) (UniProt P26367). In words: ATG_Pax6_CIS: Attagene CIS-FACTORIAL HepG2 Assay for human Paired Box 6 (PAX6) (AID 2282956). The following applies: HepG2 CIS-FACTORIAL PAX6 reporter transcription, RNA readout; actives raise or lower the signal. In a few lines: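 Values derive from bidirectional curve fitting of reporter mRNA signal relative to DMSO. HepG2 cells bearing transfected cis-regulated MRTUs were exposed for 24 h; transcripts were read by RT-PCR and capillary electrophoresis.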
Chain of Paired box protein Pax-6 (Homo sapiens) (P26367 whole entry, looked up): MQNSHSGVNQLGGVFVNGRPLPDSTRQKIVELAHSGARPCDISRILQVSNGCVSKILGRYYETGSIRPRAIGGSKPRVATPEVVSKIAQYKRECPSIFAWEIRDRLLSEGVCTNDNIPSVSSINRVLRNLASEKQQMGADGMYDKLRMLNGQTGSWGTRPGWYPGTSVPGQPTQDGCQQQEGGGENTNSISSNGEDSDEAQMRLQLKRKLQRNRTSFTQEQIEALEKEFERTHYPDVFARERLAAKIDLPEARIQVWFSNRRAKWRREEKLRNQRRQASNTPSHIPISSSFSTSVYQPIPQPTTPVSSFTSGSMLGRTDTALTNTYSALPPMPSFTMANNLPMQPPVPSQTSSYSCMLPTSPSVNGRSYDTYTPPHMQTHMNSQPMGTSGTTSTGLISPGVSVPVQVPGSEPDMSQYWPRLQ

Test [20] is described as follows: ATG_PXRE_CIS: Attagene CIS-FACTORIAL HepG2 Assay for human Pregnane X Receptor Element (PXRE) (AID 2282957). The following applies: HepG2 Attagene CIS-FACTORIAL PXRE reporter, mRNA; actives raise or lower the signal. Summed up: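 Fluorescent capillary electrophoresis of amplified reporter cDNA gave the signal, collected 24 h after dosing HepG2 cells that held transfected cis-element reporter constructs.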

Chain of Transcription factor E2F1 (Homo sapiens) (Q01094 whole entry, looked up): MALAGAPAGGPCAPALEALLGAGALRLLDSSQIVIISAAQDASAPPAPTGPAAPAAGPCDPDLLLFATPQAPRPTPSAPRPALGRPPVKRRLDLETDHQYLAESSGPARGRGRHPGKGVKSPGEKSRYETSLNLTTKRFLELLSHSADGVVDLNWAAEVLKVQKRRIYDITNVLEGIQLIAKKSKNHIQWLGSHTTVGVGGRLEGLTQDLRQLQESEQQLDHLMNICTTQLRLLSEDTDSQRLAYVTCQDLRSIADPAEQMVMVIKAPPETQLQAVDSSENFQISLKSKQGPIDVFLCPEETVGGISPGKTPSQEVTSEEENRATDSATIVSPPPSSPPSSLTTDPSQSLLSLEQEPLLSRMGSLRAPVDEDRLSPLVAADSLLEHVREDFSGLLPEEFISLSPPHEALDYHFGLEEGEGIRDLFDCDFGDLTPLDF

Broadly, the AC50 is the concentration at which the activity in the assay is half-maximal. Regarding `CCCCCCCCCCC1CO1` (stereo not given), the result in [1], in test [2], in test [3], in test [4], in test [6] and in test [7] was inactive. For the same compound, the compound was called inactive in test [8], in test [9], in [10], in test [11], in test [12] and in [13]. The compound was called inactive in [14], in test [16], in test [17], in test [18] and in [19]. The AC50 is 164 µM (active) in test [5], 159 µM (active) in [15] and 27 µM (active) in test [20].
Turning to `Nc1ccc(S(=O)(=O)Nc2cnc3ccccc3n2)cc1`, the compound was classed as inactive in test [1], in test [2], in [3], in [4], in test [5] and in [6]. The call in test [7], in test [8], in [9], in [10], in test [11] and in [12] was inactive. The result in test [13], in test [14], in [15], in test [16], in test [17] and in [18] was inactive. Further, the call in test [19] and in test [20] was inactive.
Regarding `CN(C)CCC(c1ccc(Cl)cc1)c1ccccn1` (stereo not given), the outcome in test [1], in test [2], in [3], in [4], in [5] and in [6] was inactive. In addition, the result in test [7], in test [8], in test [9], in [10], in test [11] and in test [12] was inactive. Also, the outcome in test [13], in [14], in [15], in [17], in [18] and in [19] was inactive. The result in test [20] was inactive. Moreover, the AC50 in test [16] was 125 µM (active).
